# Laboratory results taken from paper PMC11574364.
# Experiments:
# Assay in all cases: protein domain microarray probed with biotinylated miRNA; Domain array: 20 mM Tris-HCl pH 7.4, 200 mM KCl, 0.2 mM EDTA, 0.05% NP40, 2 ug/ul heparin, overnight 4 C. ORF array: PBS pH 7.0 with RNase inhibitor, 100 ng RNA; high values mean tight binding
# Settings in all cases: ssRNA
# [1] = target: hnRNP-P2 (Homo sapiens, UniProt P35637)
# [2] = target: T1, hnRNP-H2 (Homo sapiens, UniProt P55795)
# T1 sequence: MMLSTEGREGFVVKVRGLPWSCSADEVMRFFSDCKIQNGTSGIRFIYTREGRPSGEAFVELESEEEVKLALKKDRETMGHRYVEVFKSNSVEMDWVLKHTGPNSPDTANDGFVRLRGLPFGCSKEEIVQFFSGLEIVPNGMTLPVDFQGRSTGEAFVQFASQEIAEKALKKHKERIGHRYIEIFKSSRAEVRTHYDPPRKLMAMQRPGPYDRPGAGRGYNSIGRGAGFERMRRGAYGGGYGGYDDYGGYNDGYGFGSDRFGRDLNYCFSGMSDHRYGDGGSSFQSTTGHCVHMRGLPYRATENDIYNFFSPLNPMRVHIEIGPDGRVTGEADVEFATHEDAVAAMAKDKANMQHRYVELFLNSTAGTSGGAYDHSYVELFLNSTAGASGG
# [3] = target: T2, MTHFSD (Homo sapiens, UniProt Q2M296)
# T2 sequence: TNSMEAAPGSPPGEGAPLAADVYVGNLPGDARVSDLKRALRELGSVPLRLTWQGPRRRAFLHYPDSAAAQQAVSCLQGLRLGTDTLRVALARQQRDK
# [4] = target: IGF2BP3 (Homo sapiens, UniProt O00425)
# Sequence of IGF2BP3 (O00425 1-176): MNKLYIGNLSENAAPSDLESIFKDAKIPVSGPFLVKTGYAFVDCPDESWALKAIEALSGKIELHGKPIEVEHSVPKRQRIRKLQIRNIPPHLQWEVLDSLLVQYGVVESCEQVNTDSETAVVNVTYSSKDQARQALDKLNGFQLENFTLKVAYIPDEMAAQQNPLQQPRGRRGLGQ
# [5] = target: T3, NCBP2L (Homo sapiens, UniProt A6PVI3)
# T3 sequence: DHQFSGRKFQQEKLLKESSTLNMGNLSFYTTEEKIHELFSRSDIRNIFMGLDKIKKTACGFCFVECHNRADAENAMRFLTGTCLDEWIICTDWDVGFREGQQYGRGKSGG
# [6] = target: hnRNP-I(1-2) (Homo sapiens, UniProt P26599)
# Sequence of hnRNP-I(1-2) (P26599 40-280): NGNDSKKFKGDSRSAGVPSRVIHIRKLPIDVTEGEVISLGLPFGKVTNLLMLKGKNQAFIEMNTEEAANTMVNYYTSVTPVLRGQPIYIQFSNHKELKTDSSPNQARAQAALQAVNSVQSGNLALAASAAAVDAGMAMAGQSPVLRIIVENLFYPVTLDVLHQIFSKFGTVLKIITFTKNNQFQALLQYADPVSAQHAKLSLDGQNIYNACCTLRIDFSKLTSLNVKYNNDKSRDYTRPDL
# [7] = target: T4, LARP7(1) (Homo sapiens, UniProt Q4G0J3)
# T4 sequence: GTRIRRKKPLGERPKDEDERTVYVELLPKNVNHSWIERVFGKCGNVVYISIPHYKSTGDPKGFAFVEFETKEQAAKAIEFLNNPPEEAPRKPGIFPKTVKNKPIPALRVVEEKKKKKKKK
# [8] = target: CELF5(1-2) (Homo sapiens, UniProt Q8N6W0)
# Sequence of CELF5(1-2) (Q8N6W0 20-233): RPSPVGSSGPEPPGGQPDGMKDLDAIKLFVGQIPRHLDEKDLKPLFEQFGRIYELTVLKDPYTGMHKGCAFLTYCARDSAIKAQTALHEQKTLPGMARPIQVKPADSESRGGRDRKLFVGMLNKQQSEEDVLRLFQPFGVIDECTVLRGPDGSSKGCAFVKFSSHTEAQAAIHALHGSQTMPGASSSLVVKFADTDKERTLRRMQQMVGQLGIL
# [9] = target: EIF4H (Homo sapiens, UniProt Q15056)
# [10] = target: PABPC1L2A (Homo sapiens, UniProt Q5JQF8)
# Sequence of PABPC1L2A (Q5JQF8 whole entry): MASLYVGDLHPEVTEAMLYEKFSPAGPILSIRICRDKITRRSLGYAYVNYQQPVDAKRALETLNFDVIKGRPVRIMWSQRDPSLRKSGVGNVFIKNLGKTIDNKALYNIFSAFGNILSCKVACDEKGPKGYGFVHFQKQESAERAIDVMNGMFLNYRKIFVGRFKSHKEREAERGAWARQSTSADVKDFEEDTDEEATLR
# Sequence of hnRNP-P2 (P35637 265-390): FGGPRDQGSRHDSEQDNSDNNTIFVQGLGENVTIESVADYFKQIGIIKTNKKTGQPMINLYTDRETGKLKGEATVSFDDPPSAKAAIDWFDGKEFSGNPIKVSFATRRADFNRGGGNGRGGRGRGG
Sequence,binding signal [1] [fluorescence intensity],binding signal [2] [fluorescence intensity],binding signal [3] [fluorescence intensity],binding signal [4] [fluorescence intensity],binding signal [5] [fluorescence intensity],binding signal [6] [fluorescence intensity],binding signal [7] [fluorescence intensity],binding signal [8] [fluorescence intensity],binding signal [9] [fluorescence intensity],binding signal [10] [fluorescence intensity]
AGAGGUAGUAGGUUGCAUAGUU,131 ± 2.9,907 ± 16.1,716 ± 48.4,46.2 ± 3.19,202 ± 9.81,1010 ± 92.8,137 ± 1.39,56.1 ± 4.7,115 ± 9.98,179 ± 20.3
UGAGGUAGUAGGUUGUAUAGUU,58.1 ± 13.9,258 ± 16.1,133 ± 32.4,,40.6 ± 4.36,293 ± 83.2,35.35 ± 0.0495,24.4 ± 2.19,31.8 ± 3.73,46.3 ± 9.23
UGAGGUAGUAGGUUGUGUGGUU,576 ± 71.1,727 ± 35.9,439 ± 58.4,36.9 ± 7.82,239 ± 6.08,994 ± 33.7,234 ± 9.55,107 ± 9.34,208 ± 18.3,312 ± 42.4
UGAGGUAGUAGGUUGUAUGGUU,441 ± 19.8,663 ± 15.2,488 ± 22.1,22.9 ± 3.19,180 ± 10.2,911 ± 32.3,153.2 ± 0.424,48 ± 2.14,93.9 ± 8.49,240 ± 13.7
UAGCUUAUCAGACUGAUGUUGA,,20 ± 0.509,42.6 ± 13.9,,43.9 ± 1.85,72.7 ± 35.4,,,,
CAGUGCAAUGAUGAAAGGGCAU,40.3 ± 3.56,944.5 ± 8.38,349.3 ± 0.905,20.1 ± 2.45,162 ± 7.95,185 ± 5.4,104 ± 10.5,52.7 ± 5.17,71.2 ± 5.92,88.7 ± 6.19
